Source: PubChem BioAssay (NCATS)
Records with an inconclusive call do not appear. The source made the active and inactive calls. The call rests on the fitted dose curve; in most records, active means well fitted cell-killing curve with a large enough effect; inconclusive means small, poorly fitted or top-dose-only effect; inactive means no such curve, though single readings can be large or run the other way.

experiment: Quantitative High-Throughput drug screen in 47 multiple myeloma cell lines against the NCATS MIPE library collection: NCIH929_DSMZ cell viability assay (AID 1918978); settings: NCI-H929 myeloma viability, CellTiter-Glo ATP, 48 h; series mostly up to 45.8 µM; further: nearly all actives have a fitted effect of over 35% in size
Excerpt: PI: Beverly A. Mock Ph.D.
Laboratory of Cancer Biology and Genetics,
Center for Cancer Research, National Cancer Institute,
National Institute of Health, Bethesda, Maryland
Drug resistance and disease progression are common in multiple myeloma (MM) patients, underscoring the need for new therapeutic combinations. […] We hypothesized that effective combinations would reduce MYC expression and enhance p16 activity. […] These preclinical data identify potentially useful drug combinations for evaluation in drug-resistant MM and reveal potential mechanisms of combined drug sensitivity.
Described herein is the primary MIPE qHTS used to cherrypick compounds. Validated compounds were then further tested for potential synergistic activiy.
[1] Peat TJ, Gaikwad SM, Dubois W, Gyabaah-Kessie N, Zhang S, Gorjifard S, Phyo Z, Andres M, Hughitt VK, Simpson RM, Miller MA, Girvin AT, Taylor A, Williams D, D'Antonio N, Zhang Y, Rajagopalan A, Flietner E, Wilson K, Zhang X, Shinn P, Klumpp-Thomas C, McKnight C, Itkin Z, Chen L, Kazandijian D, Zhang J, Michalowski AM, Simmons JK, Keats J, Thomas CJ, Mock BA. Drug combinations identified by high-throughput screening promote cell cycle transition and upregulate Smad pathways in myeloma. Cancer Lett. 2023 Aug 1;568:216284. doi: 10.1016/j.canlet.2023.216284. Epub 2023 Jun 24. PMID: 37356470; PMCID: PMC10408729.
SEQUENCE No. (e.g., 1, 2, 3, etc.); […] (e.g., Cells, Incubation, Reagent, etc.); VALUE and DESCRIPTION.
1; Cells; 5 uL; white, solid bottom 1536-well Greiner assay plate.
2; Compounds; 23 nL; Kalypsis pin tool (Wako USA) equipped with a 1536-well pin head to transfer to the assay plates.
3; Incubation; 48 hours; 37C incubation.
4; Reagent;5uL; CellTiter Glo (Promega).
5; Detector; 425V; Luminescence; Viewlux PerkinElmer.
NOTES (numbers refer to Sequence numbers above)
1. The cell-based screening methods employed in this study were like those previously published. Briefly, the corresponding myeloma cell lines were screened in 1,536-well plates with 500 cells, 5-uL per well for inhibition of cell viability (assessed by measuring ATP levels with CellTiterGlo).
2. NCATS MIPE 4.0 library of approved and investigational drugs were added using the Kalypsis pin tool. Wells treated with DMSO only for 100% viability and media only for 0% viability were used as controls.
3. The assay plates were covered and incubated for 48 hours in a 37C, 5% CO2 incubator with controlled humidity.
4. After 48 hours, CellTilter-GloTM luminescent substrate mix (Promega) reagent was added to the assay plate and plates we incubated for 5 min at room temperature.
5. Signal was measured as median relative luminescence units on a ViewLux (PerkinElmer) multiplate reader.
[1] Heske CM, Davis MI, Baumgart JT, Wilson K, Gormally MV, Chen L, Zhang X, Ceribelli M, Duveau DY, Guha R, Ferrer M, Arnaldez FI, Ji J, Tran HL, Zhang Y, Mendoza A, Helman LJ, Thomas CJ. Matrix Screen Identifies Synergistic Combination of PARP Inhibitors and Nicotinamide Phosphoribosyltransferase (NAMPT) Inhibitors in Ewing Sarcoma. Clin Cancer Res. 2017 Dec 1;23(23):7301-7311. doi: 10.1158/1078-0432.CCR-17-1121. Epub 2017 Sep 12. PMID: 28899971; PMCID: PMC6636827.
Potency means the concentration at half of the fitted maximal effect.

With `CC(C)OC(=O)[C@H](C)N[P@](=O)(OC[C@H]1O[C@@H](n2ccc(=O)[nH]c2=O)[C@](C)(F)[C@H]1O)Oc1ccccc1` as the compound, how does the Potency read?
The Potency was “inactive”.

Which Potency does the source give for `C=C1C[C@@]2(O)O[C@@]3(C[C@H]2C(C)C)[C@H](C)CC[C@H]13` here?
The Potency was “inactive”.

With `NC(=O)c1ncn([C@@H]2O[C@H](CO)[C@@H](O)[C@@H]2O)c1O` as the compound, how does the Potency read?
Its Potency is “inactive”.

For `Cn1cnc(=N)c2[nH]cnc21`, which Potency is on record?
The Potency was 0.132 µM (active).

Which Potency does the source give for `COc1cc(C)c(C=CC(C)=CC=CC(C)=CC(=O)O)c(C)c1C` here?
Its Potency is “inactive”.

With `O=C(C=Cc1ccc(CN(CCO)CCc2c[nH]c3ccccc23)cc1)NO` as the compound, how does the Potency read?
Its Potency is 0.105 µM (active).

With `O=[N+]([O-])c1cn2c(n1)OC[C@@H](OCc1ccc(OC(F)(F)F)cc1)C2` as the compound, how does the Potency read?
Its Potency is “inactive”.

Which Potency does the source give for `CC(=O)ON=C1C(c2c(O)[nH]c3cc(Br)ccc23)=Nc2ccccc21` here?
Its Potency is 2.09 µM (active).

For `Oc1cc(-c2nc(-c3ccccc3)[nH]c2-c2ccncc2)ccc1Cl`, which Potency is on record?
The Potency was 3.72 µM (active).

With `c1ccc(CNc2nc(NCc3ccccc3)c3ccccc3n2)cc1` as the compound, how does the Potency read?
Its Potency is 8.33 µM (active).

For `CC[C@@]1([C@@H]2O[C@@H]([C@H]3O[C@@](O)(CO)[C@H](C)C[C@H]3C)C[C@H]2C)CC[C@H]([C@]2(C)CC[C@]3(C[C@H](O)[C@@H](C)[C@@H]([C@@H](C)[C@@H](OC)[C@H](C)C(=O)O)O3)O2)O1`, which Potency is on record?
The Potency was 0.288 µM (active).

Which Potency does the source give for `Cc1cncc2cccc(S(=O)(=O)N3CCCN(C(=O)CN)C[C@@H]3C)c12` here?
Its Potency is 18.7 µM (active).

With `CC(C=CC(=O)NO)=C[C@@H](C)C(=O)c1ccc(N(C)C)cc1` as the compound, how does the Potency read?
Its Potency is 0.296 µM (active).

For `Oc1ccc(-c2ccc(-c3cc(Nc4cccc(CNC5CC5)c4)n[nH]3)cc2)c(O)c1`, which Potency is on record?
Its Potency is 1.18 µM (active).

For `COc1cc2c(cc1OC)[C@@H]1C(=O)c3ccc4c(c3O[C@@H]1CO2)C=CC(C)(C)O4`, which Potency is on record?
Its Potency is 0.662 µM (active).

With `Cc1cc(O)c2c(c1)C(=O)c1cccc(O)c1C2=O` as the compound, how does the Potency read?
The Potency was “inactive”.

With `C=C(C)[C@@H]1CC[C@]2(C(=O)O)CC[C@]3(C)[C@H](CC[C@@H]4[C@@]5(C)CC[C@H](O)C(C)(C)[C@@H]5CC[C@]43C)[C@@H]12` as the compound, how does the Potency read?
Its Potency is “inactive”.

For `CCn1c(=O)c2c(nc(C=Cc3ccc(OC)c(OC)c3)n2C)n(CC)c1=O`, which Potency is on record?
Its Potency is “inactive”.

Which Potency does the source give for `CN[C@H]1[C@@H](O)[C@@H]2O[C@@H]3O[C@H](C)CC(=O)[C@]3(O)O[C@@H]2[C@@H](NC)[C@H]1O` here?
Its Potency is 0.935 µM (active).

Which Potency does the source give for `Cc1ccc2nc(NCCN)c3ncc(C)n3c2c1` here?
The Potency was 5.9 µM (active).

For `C=C1C(=CC=C2CCC[C@]3(C)[C@@H]([C@H](C)CCCC(C)(C)O)CC[C@@H]23)C[C@@H](O)C[C@@H]1O`, which Potency is on record?
Its Potency is 3.72 µM (active).

For `O=C1c2cccc(O)c2C(=O)c2c(O)cc(CO)cc21`, which Potency is on record?
The Potency was “inactive”.

Which Potency does the source give for `CN1CCCN(C(=O)c2cccc(-c3ccc(C=C4C(=O)Nc5ccc(Cl)cc54)o3)c2)CC1` here?
Its Potency is 20.9 µM (active).

Which Potency does the source give for `COc1ccc(S(=O)(=O)Nc2cc(-c3c(O)ccc4ccccc34)c(O)c3ccccc23)cc1` here?
Its Potency is 3.32 µM (active).

With `O=C1NCCc2[nH]c(-c3ccncc3)cc21` as the compound, how does the Potency read?
The Potency was 2.64 µM (active).

With `CCOc1cc2c(c(F)c1OCC)C(=N)N(CC(=O)c1cc(N3CCOCC3)c(OC)c(C(C)(C)C)c1)C2` as the compound, how does the Potency read?
Its Potency is 14.8 µM (active).

Which Potency does the source give for `COc1ccc([C@@H]2CNC(=O)C2)cc1OC1CCCC1` here?
Its Potency is 4.18 µM (active).

For `C[C@H]1C[C@H]2[C@@H]3CCC4=CC(=O)C=C[C@]4(C)[C@@H]3C(=O)C[C@]2(C)[C@@]1(O)C(=O)CO`, which Potency is on record?
The Potency was “inactive”.

For `CC(O)(C#Cc1ccc2c(c1)N(c1nc(N)ncc1Cl)CC2)c1nccs1` (stereo not given), which Potency is on record?
The Potency was 1.18 µM (active).

For `CCC[C@H]1C[C@H](C(=O)N[C@@H]([C@@H]2O[C@@H](SC)[C@@H](O)[C@@H](O)[C@@H]2O)[C@H](C)Cl)N(C)C1`, which Potency is on record?
Its Potency is “inactive”.

For `C=C[C@@H]1CN2CCC1C[C@H]2[C@H](O)c1ccnc2ccc(OC)cc12` (stereo not given in full), which Potency is on record?
Its Potency is “inactive”.

For `CC[C@H]1OC(=O)[C@H](C)[C@@H](O[C@H]2C[C@@](C)(OC)[C@@H](O)[C@H](C)O2)[C@H](C)[C@@H](O[C@@H]2O[C@@H](C)C[C@H](N(C)C)[C@@H]2O)[C@](C)(O)C[C@@H](C)C(=O)[C@H](C)[C@@H](O)[C@]1(C)O`, which Potency is on record?
The Potency was “inactive”.

For `C[C@H](CCC(=O)O)[C@H]1CC[C@H]2[C@@H]3[C@H](O)C[C@@H]4C[C@H](O)CC[C@]4(C)[C@@H]3CC[C@]12C`, which Potency is on record?
The Potency was “inactive”.

Which Potency does the source give for `O=C(C=CC=Cc1ccc2c(c1)OCO2)N1CCCCC1` here?
Its Potency is “inactive”.

For `C[C@@H](Cc1cc2c(c(C(N)=O)c1)N(CCCO)CC2)NCCOc1ccccc1OCC(F)(F)F`, which Potency is on record?
Its Potency is “inactive”.

For `NC1=N[C@H]2[C@H](CS[C@H]2CCCCC(=O)O)N1`, which Potency is on record?
The Potency was “inactive”.

For `Cn1cc(C2=C(c3c4n(c5ccccc35)CCC(CN)C4)C(=O)NC2=O)c2ccccc21` (stereo not given), which Potency is on record?
The Potency was 7.43 µM (active).

With `CC(C=CC1=C(C)CCCC1(C)C)=CC=CC(C)=CC(=O)Nc1ccc(O)cc1` as the compound, how does the Potency read?
The Potency was 21.5 µM (active).

Which Potency does the source give for `CCCCC(=O)O[C@]1(C(=O)CO)[C@@H](C)C[C@H]2[C@@H]3CCC4=CC(=O)C=C[C@]4(C)[C@@]3(F)[C@@H](O)C[C@@]21C` here?
Its Potency is “inactive”.

With `COc1cc(C)c(Sc2cnc(NC(=O)c3ccc(CNC(C)C(C)(C)C)cc3)s2)cc1C(=O)N1CCN(C(C)=O)CC1` (stereo not given) as the compound, how does the Potency read?
The Potency was 3.32 µM (active).
